# Laboratory results from PubChem BioAssay AID720706 (Broad Institute, 2013).
# Among all 350,000 compounds or so, about 5,500 (1.6%) were called active.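 The calls were made as follows: active = significant combined selectivity score with lowered wild-type GFP, culture density cut under 30%, mutant RFP and density less affected; inactive = any of these conditions unmet.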 Only a selection was taken, and actives are over-represented in it overall.
# Assay: reduced GFP signal of wild-type E. coli, primary screen, bacterial rRNA inhibitor project, GFP/RFP fluorescence, OD600, single point (AID 720706)
# Details: E. coli WT GFP vs humanized-ribosome RFP mutants, 24 h; GFP signal change (wild-type ribosome): stronger effect = lower value, DMSO median 0, no signal -100; OD600 change: measured here: OD600 growth, DMSO median 0, no signal -100; RFP signal change: measured here: RFP humanized mutant strains, DMSO median 0, no signal -100, concentration not given here
Compound,GFP signal change (wild-type ribosome),OD600 change,RFP signal change
O=C(Cc1ccc(Br)cc1)NCCc1ccccc1,-13.7% (inactive),6.7%,-2.35%
COc1cccc(CCNC(=O)c2cccc(NC(=O)C3=C(C)OCCS3)c2)c1,-25.3% (inactive),-16.5%,-2.22%
CCn1c(SCC(=O)Nc2nccs2)nnc1-c1ccco1,10.8% (inactive),0.14%,0.233%
COc1cccc(CN2CC3(CN(Cc4ccccn4)C3)c3c([nH]c4cc(OC)ccc34)[C@@H]2CO)c1,0.969% (inactive),8.73%,5.99%
CCCCCn1nnnc1-c1nc2cc3ccccc3cc2[nH]c1=O,-19.2% (active),-5.54%,8.22%
Cc1noc(C)c1NC(=O)Nc1ccc2c(c1)C(=O)N([C@H](C)CO)C[C@@H](C)[C@@H](CN(C)Cc1ccncc1)OCCCC[C@H](C)O2,0.824% (inactive),10.7%,-1.14%
C[C@H](CO)N1C[C@H](C)[C@H](CN(C)Cc2ccc3c(c2)OCO3)Oc2c(NS(=O)(=O)c3ccccc3)cccc2C1=O,-1.49% (inactive),3.3%,-2.6%
CSc1ccc(CNCCN2CCOCC2)cc1,6.43% (inactive),16.1%,-0.625%
COC(=O)c1c(-c2ccc(C)cc2)csc1N,-1.07% (inactive),-0.1%,43.8%
CC1(C(=O)O)CCC(C(=O)Nc2ccc(Cl)c(Cl)c2)C1(C)C (stereo not drawn),-23.4% (active),-16.1%,-7.62%
CC(=O)Nc1ccc(S(=O)(=O)N2CCN(c3ccc([N+](=O)[O-])c(NCCN4CCOCC4)c3)CC2)cc1,-2.32% (inactive),3%,1.54%
CCc1noc(C)c1C(=O)OCC(=O)c1ccc(NC(=O)CC(C)C)cc1,-6.83% (inactive),-38.8%,4.13%
C[C@@H]1CCCCO[C@@H](CN(C)Cc2ccc(C(=O)Nc3ccccc3N)cc2)[C@H](C)CN([C@H](C)CO)C(=O)c2cc(N(C)C)ccc2O1,0.759% (inactive),1.41%,-1.39%
O=C(c1cnccn1)N1CC(=O)N2[C@H](C1)[C@@H](c1ccc(C3=CCCCC3)cc1)[C@@H]2CO,3.19% (inactive),-21.9%,1.94%
N#Cc1cccc(C(=O)NCC2CCN(C(=O)C(=O)c3cc4ccccc4o3)CC2)c1,-2.59% (inactive),-1.64%,-0.945%
C[C@H]1CN(C)C(=O)c2cc(N(C)C)ccc2O[C@H]1CN(C)C(=O)OC(C)(C)C,-3.1% (inactive),-2.56%,0.88%
O=S(=O)(NCC[C@H]1CC[C@@H](NS(=O)(=O)c2ccccc2Cl)[C@@H](CO)O1)c1ccc(Cl)cc1,-2.84% (inactive),-5.01%,0.345%
CCc1nc(N2CCN(C(C)=O)CC2)c2c3c(sc2n1)CCCC3,-24.3% (inactive),-27.4%,-2.91%
CCS(=O)(=O)N1Cc2cc(C(=O)N(C)C)nc(-c3cccc(-c4ccc(C#N)cc4)c3)c2[C@H]1CCO,1.6% (inactive),-8.16%,0.491%
Cc1cc(Nc2ccc(Br)cc2)nc2ccccc12,-50.8% (active),-41%,-13.6%
Cn1cnc(S(=O)(=O)N2C[C@@H](O)COC[C@H]3O[C@H](CC(=O)N4CCN(c5ccccc5)CC4)CC[C@@H]32)c1,9.71% (inactive),22%,-0.0733%
